9 compounds from PubChem BioAssay (NCI) can be followed below.

This is part of a sample that, as a whole, favours compounds with a hit. Of some 79,000 tested, about 15% had one in any assay. A number with no mark means an inactive call. The source made the active and inactive calls. Cut-off read from the data, not from the text of the source: active = growth inhibition above about 70%; inactive = the rest.

The nature of experiment [1]: NCI Yeast Anticancer Drug Screen. Data for the rad50 strain (AID 155).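 Note: 0% = growth of vehicle-only cultures of the same strain.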 The conditions noted are these: S. cerevisiae rad50 strain growth inhibition, hits give high values. The method, boiled down:
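Inhibition values express reduced yeast growth in compound-treated cultures relative to vehicle-treated controls.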

A short description of experiment [2]: NCI Yeast Anticancer Drug Screen. Data for the mec2-1 strain (AID 157). The note with it: S. cerevisiae mec2-1 strain, hits give high values. The gist of the method: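 Yeast mec2-1 mutant treated with compound. Readout: growth inhibition vs vehicle controls.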
Experiment [3] can be described thus: NCI Yeast Anticancer Drug Screen. Data for the sgs1 mgt1 strain (AID 161).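 Note: 0% = growth of cultures given vehicle only.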 The conditions noted are these: S. cerevisiae sgs1 mgt1 strain, hits give high values. The gist of the method: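 Inhibition of yeast growth, normalised to vehicle-treated controls, is reported for a strain bearing genetic alterations in DNA damage repair.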
The nature of experiment [4]: NCI Yeast Anticancer Drug Screen. Data for the cln2 rad14 strain (AID 165).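 Note: 0% = growth equal to vehicle treated cultures.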 The note with it: S. cerevisiae cln2 rad14 strain, hits give high values. The gist of the method: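 cln2 rad14 yeast strain; compound exposure; growth inhibition read vs vehicle controls.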
Experiment [5] in a line: NCI Yeast Anticancer Drug Screen. Data for the bub3 strain (AID 167). The conditions noted are these: S. cerevisiae bub3 mutant strain, hits give high values. The method, boiled down:
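Steps: expose the mutant yeast strain to compound; grow alongside vehicle-treated cultures; measure growth; express inhibition against the vehicle cultures.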

Experiment [6] can be described thus: NCI Yeast Anticancer Drug Screen. Data for the mlh1 rad18 strain (AID 175). The conditions noted are these: S. cerevisiae mlh1 rad18 strain growth inhibition, hits give high values. The method, boiled down:
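Yeast w/ defined DNA-repair lesions; compound exposure; growth vs vehicle controls → % inhibition.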

Setting [7] is: at 5.0 µM (retest, dose inferred, filed as 0.5).
Setting [8] is: at 50.0 µM (retest, dose inferred, filed as 5.0).

Take `O=Cc1ccc2cc(Cl)ccc2n1`: the growth inhibition was -156% in experiment [1] (setting [7]); -135% in experiment [1] (setting [8]); -14.9% in experiment [1] (at 50.0 µM); -48% in experiment [2] (setting [7]); -55% in experiment [2] (setting [8]); 18.4% in experiment [2] (at 50.0 µM). Moreover, the growth inhibition was -63% in experiment [3] (setting [7]); -63% in experiment [3] (setting [8]); 10% in experiment [3] (at 50.0 µM); -50% in experiment [4] (setting [7]); -67% in experiment [4] (setting [8]); 46.6% in experiment [4] (at 50.0 µM). Also, the growth inhibition in experiment [5] (setting [7]) is -71%; in experiment [5] (setting [8]), -83%; in experiment [5] (at 50.0 µM), -14.4%; in experiment [6] (setting [7]) it was -138%; in experiment [6] (setting [8]), -111%; in experiment [6] (at 50.0 µM), 2.55%.
With `Cc1ccc(S(=O)(=O)OCCCCOS(=O)(=O)c2ccc(C)cc2)cc1`, the growth inhibition in experiment [1] (setting [7]) was 0%; in experiment [1] (setting [8]) it was 4%; in experiment [1] (at 50.0 µM) it was 76% (active); in experiment [2] (setting [7]) it was -7%; in experiment [2] (setting [8]) it was -3%; in experiment [2] (at 50.0 µM) it was 26.1%. The growth inhibition was -6% in experiment [3] (setting [7]); 4% in experiment [3] (setting [8]); 15.7% in experiment [3] (at 50.0 µM); 2% in experiment [4] (setting [7]); -5% in experiment [4] (setting [8]); 28.4% in experiment [4] (at 50.0 µM). The growth inhibition in experiment [5] (setting [7]) was -2%; in experiment [5] (setting [8]), 2%; in experiment [5] (at 50.0 µM) it was -17.2%; in experiment [6] (setting [7]), 2%; in experiment [6] (setting [8]), 1%; in experiment [6] (at 50.0 µM), 15.1%.
Regarding `Cc1nc(Nc2ccc(Cl)cc2)sc1C(=O)NNC(=O)C(=O)NN`, the growth inhibition is 3% in experiment [1] (setting [7]); 3% in experiment [1] (setting [8]); 80.5% (active) in experiment [1] (at 50.0 µM); -19% in experiment [2] (setting [7]); -8% in experiment [2] (setting [8]); 59.5% in experiment [2] (at 50.0 µM). The growth inhibition in experiment [3] (setting [7]) is -13%; in experiment [3] (setting [8]), 9%; in experiment [3] (at 50.0 µM), 61.8%; in experiment [4] (setting [7]), -31%; in experiment [4] (setting [8]), -10%; in experiment [4] (at 50.0 µM), 64.5%. Further, the growth inhibition in experiment [5] (setting [7]) was -26%; in experiment [5] (setting [8]), -5%; in experiment [5] (at 50.0 µM) it was 41.1%; in experiment [6] (setting [7]), -45%; in experiment [6] (setting [8]) it was -32%; in experiment [6] (at 50.0 µM), 69.5%.
As to `O=C(N/N=C/c1ccccc1O)c1ccccc1-n1cccc1`, the growth inhibition in experiment [1] (setting [7]) is 52%; in experiment [1] (setting [8]), 64%; in experiment [1] (at 50.0 µM) it was 53.6%; in experiment [2] (setting [7]), 30%; in experiment [2] (setting [8]), 53%; in experiment [2] (at 50.0 µM), 36.6%. In addition, the growth inhibition is 43% in experiment [3] (setting [7]); 81% (active) in experiment [3] (setting [8]); 80% (active) in experiment [3] (at 50.0 µM); 32% in experiment [4] (setting [7]); 49% in experiment [4] (setting [8]); 45% in experiment [4] (at 50.0 µM). In addition, the growth inhibition in experiment [5] (setting [7]) was 41%; in experiment [5] (setting [8]), 71% (active); in experiment [5] (at 50.0 µM) it was 62.7%; in experiment [6] (setting [7]) it was 59%; in experiment [6] (setting [8]) it was 74% (active); in experiment [6] (at 50.0 µM), 63.1%.
For the compound `CCCC(/C=N/N=C(N)N)=N\N=C(N)N`, the growth inhibition in experiment [1] (setting [7]) is -24%; in experiment [1] (setting [8]), -8%; in experiment [1] (at 50.0 µM), -24.1%; in experiment [2] (setting [7]), -11%; in experiment [2] (setting [8]), 4%; in experiment [2] (at 50.0 µM), -8.95%. Further, the growth inhibition in experiment [3] (setting [7]) was -1%; in experiment [3] (setting [8]), -30%; in experiment [3] (at 50.0 µM), -14.3%; in experiment [4] (setting [7]), 10%; in experiment [4] (setting [8]) it was 0%; in experiment [4] (at 50.0 µM), -33.1%. In addition, the growth inhibition in experiment [5] (setting [7]) is -12%; in experiment [5] (setting [8]), -2%; in experiment [5] (at 50.0 µM) it was -8.95%; in experiment [6] (setting [7]), 4%; in experiment [6] (setting [8]), -1%; in experiment [6] (at 50.0 µM), -10.6%.
With `Cc1ccc(C(Cl)(c2ccc(C)cc2)c2ccc(C)cc2)cc1`, the growth inhibition in experiment [1] (setting [7]) is 3%; in experiment [1] (setting [8]), 90% (active); in experiment [1] (at 50.0 µM), 67.5%; in experiment [2] (setting [7]), 39%; in experiment [2] (setting [8]), 93% (active); in experiment [2] (at 50.0 µM) it was 93.1% (active). Moreover, the growth inhibition was -3% in experiment [3] (setting [7]); 93% (active) in experiment [3] (setting [8]); 97.5% (active) in experiment [3] (at 50.0 µM); -2% in experiment [4] (setting [7]); 90% (active) in experiment [4] (setting [8]); 94.5% (active) in experiment [4] (at 50.0 µM). Moreover, the growth inhibition in experiment [5] (setting [7]) is 87% (active); in experiment [5] (setting [8]) it was 92% (active); in experiment [5] (at 50.0 µM), 97.2% (active); in experiment [6] (setting [7]), 11%; in experiment [6] (setting [8]), 91% (active); in experiment [6] (at 50.0 µM) it was 92.2% (active).
Take `CC(=NCC(=O)O)c1ccccc1`: the growth inhibition is -12% in experiment [1] (setting [7]); -6% in experiment [1] (setting [8]); 48.5% in experiment [1] (at 50.0 µM); -6% in experiment [2] (setting [7]); -3% in experiment [2] (setting [8]); -20.2% in experiment [2] (at 50.0 µM). For the same compound, the growth inhibition was -8% in experiment [3] (setting [7]); -4% in experiment [3] (setting [8]); -52.9% in experiment [3] (at 50.0 µM); 2% in experiment [4] (setting [7]); -6% in experiment [4] (setting [8]); -4.8% in experiment [4] (at 50.0 µM). Also, the growth inhibition in experiment [5] (setting [7]) is 10%; in experiment [5] (setting [8]) it was 13%; in experiment [5] (at 50.0 µM), -22.1%; in experiment [6] (setting [7]), -4%; in experiment [6] (setting [8]) it was 1%; in experiment [6] (at 50.0 µM), -5.7%.
On to `CC(C)O[C@H]1N(C2CC(N=[N+]=[N-])C(CO)O2)C(=O)NC(=O)[C@]1(C)Br` (some centres not stated), for which the growth inhibition was 14% in experiment [1] (setting [7]); 48% in experiment [1] (setting [8]); 87.1% (active) in experiment [1] (at 50.0 µM); -6% in experiment [2] (setting [7]); 57% in experiment [2] (setting [8]); 91.2% (active) in experiment [2] (at 50.0 µM). The growth inhibition in experiment [3] (setting [7]) was 0%; in experiment [3] (setting [8]), 56%; in experiment [3] (at 50.0 µM), 90.5% (active); in experiment [4] (setting [7]), 4%; in experiment [4] (setting [8]), 37%; in experiment [4] (at 50.0 µM), 89% (active). Also, the growth inhibition in experiment [5] (setting [7]) was -7%; in experiment [5] (setting [8]), 40%; in experiment [5] (at 50.0 µM), 90.5% (active); in experiment [6] (setting [7]), -4%; in experiment [6] (setting [8]) it was 63%; in experiment [6] (at 50.0 µM) it was 91.1% (active).
As for `Cc1ccc2c(c1)nc1n2C(N)=Nc2ccccc2S1`, the growth inhibition was 14% in experiment [1] (setting [7]); 47% in experiment [1] (setting [8]); 65.5% in experiment [1] (at 50.0 µM); -14% in experiment [2] (setting [7]); 28% in experiment [2] (setting [8]); 45.3% in experiment [2] (at 50.0 µM). In addition, the growth inhibition in experiment [3] (setting [7]) is -5%; in experiment [3] (setting [8]), 45%; in experiment [3] (at 50.0 µM), 68.6%; in experiment [4] (setting [7]), -10%; in experiment [4] (setting [8]), 17%; in experiment [4] (at 50.0 µM), 37.8%. In addition, the growth inhibition in experiment [5] (setting [7]) is -16%; in experiment [5] (setting [8]), 47%; in experiment [5] (at 50.0 µM) it was 75.2% (active); in experiment [6] (setting [7]), 0%; in experiment [6] (setting [8]), 40%; in experiment [6] (at 50.0 µM), 57.2%.
